Laboratory results from PubChem BioAssay (NCATS).
Values joined by “and” are separate entries in the source; they are usually repeats but may differ in a detail not shown here. Identical values can stand only once. Records with an inconclusive call do not appear. Active and inactive are the calls of the source. Calls come from the whole dose curve; as a rule, active = well fitted curve in the direction sought with a large enough effect; inconclusive = small, poorly fitted or top-dose-only effect, or another doubt; inactive = no such curve, though single readings can be large; an effect the other way counts as inactive or inconclusive.

Key:
[1] = qHTS Screen of the MIPE 4.0 Collection Against Ewings Sarcoma (TC71) (AID 1259253); settings: TC71 Ewing sarcoma viability, CellTiter-Glo, 48 h; series mostly up to 45.8 µM; note: nearly all actives have a fitted effect of over 40% in size
In short: (§1)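 Viability screen: 48 h incubation at 37C, 95% humidity, 5% CO2 with serially titrated compound, followed by CellTiter-Glo readout.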

[2] = qHTS Screen of the MIPE 4.0 Collection Against Ewings Sarcoma (EW8) (AID 1259255); settings: EW8 Ewing sarcoma viability, CellTiter-Glo, 48 h; series mostly up to 45.8 µM; note: nearly all actives have a fitted effect of over 35% in size
In short: as §1

[3] = qHTS Screen of the MIPE 4.0 Collection Against Ewings Sarcoma (TC32) (AID 1259256); settings: TC32 Ewing sarcoma viability, CellTiter-Glo, 48 h; series mostly up to 45.8 µM; note: nearly all actives have a fitted effect of over 45% in size
In short: as §1

[4] = P-glycoprotein substrates identified in KB-8-5-11 adenocarcinoma cell line, qHTS therapeutic library screen (AID 1346987); settings: KB-8-5-11 (P-gp overexpressing) viability, CellTiter-Glo, 72 h; series mostly up to 44.5 µM; note: nearly all actives have a fitted effect of over 65% in size
In short: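 Luminescence from CellTiter-Glo, read 5 min after addition, quantified survival of KB-8-5-11 (P-gp-overexpressing) cells exposed to compounds for 72 h. AC50 was derived from concentration-response curves.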

[5] = NS1 protein of Zika virus - qHTS assay to identify small molecule inhibitors in human HEK 293 cells (AID 1347053); settings: HEK293 ZIKV MR766 infection, NS1 TR-FRET, 24 h; series mostly up to 46.1 µM; note: nearly all actives have a fitted effect of over 55% in size
In short: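 Compound-treated (1 h pre-infection) HEK 293 cells infected with ZIKV MR766, MOI = 0.5; after 24 h at 37 C, NS1 read by TR-FRET; data normalized to uninfected and infected controls.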
Potency is the fitted concentration of half-maximal effect.

Row | SMILES | Potency [1] | Potency [2] | Potency [3] | Potency [4] | Potency [5]
1 | COCCOc1ccc2c(c1)ncn2-c1ccc2cccc(N3CCC(N)CC3)c2n1 | 14.8 µM (active) | 18.7 µM (active) | 23.5 µM (active) | 23.5 µM (active) | –
2 | COc1cc(-c2nn(C3CCC(N4CCN(C(C)=O)CC4)CC3)c3ncnc(N)c23)ccc1NC(=O)c1cc2ccccc2n1C (stereo not given) | 2.96 µM (active) | 6.62 µM (active) | 3.72 µM (active) | – | inactive
3 | NC(=O)c1c(OCc2c(F)cc(Br)cc2F)nsc1NC(=O)NCCCCN1CCCC1 | 18.7 µM (active) | 9.35 µM (active) | 14.8 µM (active) | 18.4 µM (active) | inactive
4 | CCN1CCN(Cc2ccc(-c3cc4c(N[C@H](C)c5ccccc5)ncnc4[nH]3)cc2)CC1 | 0.0053 µM (active) | – | 0.0148 µM (active) | inactive | –
5 | C=CC(=O)Nc1cccc(Oc2nc(Nc3ccc(N4CCN(C)CC4)cc3)ncc2Cl)c1 | 14.8 µM (active) | – | 2.64 µM (active) | 3.32 µM (active) and 7.31 µM (active) | 13.2 µM (active)
